Experimental findings from PubChem BioAssay (NCATS) are described below.

The structures appear in SMILES notation. Results filed as inconclusive are left out. The source made the active and inactive calls. The call rests on the fitted dose curve; in most records, active means well fitted curve in the direction sought with a large enough effect; inconclusive means small, poorly fitted or top-dose-only effect, or another doubt; inactive means no such curve, though single readings can be large; an effect the other way counts as inactive or inconclusive.

Assay [1] is described as follows: Cell Viability - LYMP2-008 (AID 980). Further: nearly all actives have a fitted effect of over 60% in size. Further: potency means the concentration at half of the fitted maximal effect. In short, it runs like this: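 LYMP2-008 lymphoblastoid cells (2500/well) plated 5 h, then treated 24 h at 37 C in complete medium. Viability read as intracellular ATP by CellTiter-Glo luminescence after 30 min at room temperature; AC50 from Hill fits.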
Assay [2] in a line: Cell Viability - LYMP2-010 (AID 981). Further: nearly all actives have a fitted effect of over 55% in size. Further: potency means the concentration at half of the fitted maximal effect. In short, it runs like this: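 Human lymphoblastoid LYMP2-010 cells (2500/well) treated 24 h at 37 C in complete medium; viability read as intracellular ATP by CellTiter-Glo luminescence. AC50 from Hill fits of concentration-response data; tetraoctylammonium bromide positive control.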
The nature of assay [3]: Cell Viability - LYMP2-012 (AID 982).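 Further: cellular ATP by luciferase luminescence where a drop means cytotoxicity; cells exposed to compound for one day before reading; nearly all actives have a fitted effect of over 55% in size.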 Further: potency means the concentration at half of the fitted maximal effect.
Assay [4] can be described thus: Cell Viability - LYMP2-014 (AID 983). Further: nearly all actives have a fitted effect of over 50% in size. Further: potency means the concentration at half of the fitted maximal effect. In short, it runs like this: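 LYMP2-014 human lymphoblastoid cells, 2500/well, treated 24 h at 37 C in complete medium; viability by CellTiter-Glo ATP luminescence after 30 min at room temperature. AC50 from Hill fits of qHTS concentration-response; tetraoctylammonium bromide positive control.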
Assay [5] in a line: Cell Viability - LYMP2-016 (AID 984). Further: nearly all actives have a fitted effect of over 55% in size. Further: potency means the concentration at half of the fitted maximal effect. In short, it runs like this:
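Acute toxicity in a Coriell human lymphoblastoid line is scored as loss of intracellular ATP over 24 h of treatment in complete medium. CellTiter-Glo signal is fitted across concentrations with the Hill equation to give AC50.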

Assay [6] is described as follows: Cell Viability - LYMP2-020 (AID 986). Further: nearly all actives have a fitted effect of over 55% in size. Further: potency means the concentration at half of the fitted maximal effect. The essentials: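 Human lymphoblastoid LYMP2-020 cells (2500/well) preincubated 5 h at 37 C, then treated 24 h at 37 C. Viability measured as intracellular ATP by CellTiter-Glo luminescence after 30 min at room temperature; AC50 from Hill fits.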
Assay [7] is described as follows: Cell Viability - LYMP2-022 (AID 987). Further: nearly all actives have a fitted effect of over 55% in size. Further: potency means the concentration at half of the fitted maximal effect. The essentials: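 LYMP2-022 lymphoblastoid cells (2500/well, complete medium) were treated with compounds for 24 hours at 37 C; intracellular ATP was then read by CellTiter-Glo luminescence after 30 min at room temperature. AC50 values were derived from Hill-equation fits.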
Assay [8] in a line: Cell Viability - LYMP2-024 (AID 988). Further: nearly all actives have a fitted effect of over 60% in size. Further: potency means the concentration at half of the fitted maximal effect. The essentials: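 Human lymphoblastoid LYMP2-024 cells (2500/well) rested 5 hr, then treated with compound for 24 hr at 37 C in complete medium. Viability was measured as intracellular ATP by CellTiter-Glo luminescence. AC50 values came from Hill-equation fits.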
Assay [9] is described as follows: Cell Viability - LYMP2-026 (AID 989). Further: nearly all actives have a fitted effect of over 50% in size. Further: potency means the concentration at half of the fitted maximal effect. The essentials: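 Human lymphoblastoid LYMP2-026 cells, 2500/well, exposed to compound 24 h at 37 C in complete medium. Viability as intracellular ATP by CellTiter-Glo luminescence; AC50 from Hill fits of qHTS concentration-response.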
Assay [10] is described as follows: Cell Viability - LYMP1-002 - Assay at 24 hr (AID 993). Further: potency means the concentration at half of the fitted maximal effect. In short, it runs like this: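 Human lymphoblastoid LYMP1-002 cells (2500/well) treated 24 h at 37 °C; viability as intracellular ATP by CellTiter-Glo luminescence. Tetraoctylammonium bromide as positive control; AC50 from Hill-equation fits of qHTS concentration-response.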
Assay [11] in a line: Cell Viability - LYMP1-002 - Assay at 40 hr (AID 994). Further: nearly all actives have a fitted effect of over 60% in size. Further: potency means the concentration at half of the fitted maximal effect. The essentials: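 LYMP1-002 human lymphoblastoid cells (2500/well, complete medium) were treated with compounds for 40 hr at 37 C. Intracellular ATP was measured by CellTiter-Glo luminescence, and AC50 values came from Hill-equation fits of concentration-response data; tetraoctylammonium bromide was the positive control.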

In assay [12] the target is Alpha-galactosidase (Coffea arabica) (UniProt Q42656). The assay is described as follows: Counterscreen for Glucocerebrosidase Inhibitors: qHTS Assay for Coffee Bean alpha-Galactosidase at pH 5.9 (AID 998). The essentials: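 Compounds were titrated from 0.7 nM to 77 uM against green coffee bean alpha-galactosidase (2 nM) using 80 uM fluorogenic 4-methylumbelliferyl substrate. After 20 min at room temperature, reactions were stopped at pH 10 and read by fluorescence.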
Chain of Alpha-galactosidase (Coffea arabica) (Q42656 whole entry, looked up): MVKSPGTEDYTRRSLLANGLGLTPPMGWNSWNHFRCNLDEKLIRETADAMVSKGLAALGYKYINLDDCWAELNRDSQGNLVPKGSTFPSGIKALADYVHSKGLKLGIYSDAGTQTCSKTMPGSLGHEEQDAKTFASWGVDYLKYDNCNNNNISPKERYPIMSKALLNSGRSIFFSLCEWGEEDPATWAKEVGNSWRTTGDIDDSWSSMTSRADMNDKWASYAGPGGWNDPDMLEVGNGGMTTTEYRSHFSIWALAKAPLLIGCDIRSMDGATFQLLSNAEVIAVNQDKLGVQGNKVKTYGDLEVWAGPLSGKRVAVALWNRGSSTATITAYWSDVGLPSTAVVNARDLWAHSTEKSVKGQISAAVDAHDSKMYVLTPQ
(The purpose of a counterscreen is to sort out artefacts and off-target activity.)

For the compound `Nc1ccc(Cl)cc1`, the Potency entry in assay [1], in assay [2], in [3], in assay [4], in assay [5] and in assay [6] was “inactive” throughout. Further, the Potency result in assay [7], in [8], in assay [9], in assay [10] and in assay [11] was “inactive” each time.

Turning to `NCCS`, the result in assay [12] was inactive.

As to `CCCCOC(=O)c1ccccc1C(=O)OCc1ccccc1`, the Potency result in assay [1], in assay [2], in assay [3], in assay [4], in assay [5] and in assay [6] was “inactive” throughout. Moreover, the Potency result in assay [7], in assay [8], in assay [9], in assay [10] and in assay [11] was “inactive” each time.

For `CS(=O)(=O)Nc1ccc([N+](=O)[O-])cc1Oc1ccccc1`, the compound was called inactive in [12].

Regarding `CCOCCOC(C)=O`, the Potency result in [1], in assay [2], in [3], in [4], in assay [5] and in assay [6] was “inactive” in each case. Moreover, the Potency result in [7], in assay [8], in assay [9], in assay [10] and in [11] was “inactive” each time.

In the case of `O=[N+]([O-])c1c2ccccc2cc2ccccc12`, the Potency entry in [1], in [2], in assay [3], in assay [4], in assay [5] and in [6] was “inactive” throughout. The Potency entry in [7], in [8], in assay [9], in assay [10] and in assay [11] was “inactive” in each case.

Turning to `O=C(O)COc1ccccc1`, the Potency entry in assay [1], in assay [2], in assay [3], in assay [4], in assay [5] and in assay [6] was “inactive” throughout. The Potency entry in [7], in assay [8], in assay [9], in [10] and in assay [11] was “inactive” throughout.

On to `O=[N+]([O-])c1c(Cl)c(Cl)cc(Cl)c1Cl`, for which the Potency result in assay [1], in [2], in assay [3], in assay [4], in assay [5] and in [6] was “inactive” in each case. The Potency result in assay [7], in assay [8], in [9], in [10] and in assay [11] was “inactive” throughout.

Turning to `O=[N+]([O-])c1cc([N+](=O)[O-])c2ccccc2c1`, the Potency result in assay [1], in assay [2], in [3], in [4], in [5] and in [6] was “inactive” in each case. For the same compound, the Potency result in assay [7], in assay [8], in assay [9], in assay [10] and in assay [11] was “inactive” in each case.

For the compound `OCCCBr`, the Potency entry in assay [1], in assay [2], in assay [3], in [4], in assay [5] and in [6] was “inactive” throughout. Also, the Potency result in assay [7], in assay [8], in assay [9], in assay [10] and in assay [11] was “inactive” each time.

Regarding `Nc1ccc(Cl)cc1N`, the Potency result in assay [1], in assay [2], in [3], in [4], in assay [5] and in assay [6] was “inactive” throughout. The Potency result in assay [8], in assay [9], in assay [10] and in assay [11] was “inactive” in each case.

For `COC(C)(C)CCCC(C)C/C=C/C(C)=C/C(=O)OC(C)C` (stereo not given), the Potency entry in [1], in assay [2], in assay [3], in assay [4], in assay [5] and in assay [6] was “inactive” each time. Further, the Potency entry in assay [7], in assay [8], in assay [9], in [10] and in assay [11] was “inactive” in each case.

In the case of `c1cc2ccc3cccc4ccc(c1)c2c34`, the Potency entry in assay [1], in assay [2], in assay [3], in assay [4], in assay [5] and in assay [6] was “inactive” throughout. Further, the Potency entry in assay [7], in assay [8], in assay [9], in assay [10] and in assay [11] was “inactive” in each case.

With `O=C(O)C(Cl)Cl`, the Potency result in assay [1], in assay [2], in [3], in assay [4], in assay [5] and in assay [6] was “inactive” each time. Besides, the Potency entry in [7], in [8], in assay [9], in assay [10] and in [11] was “inactive” throughout.

`CCc1c(C)[nH]c2c1C(=O)C(CN1CCOCC1)CC2` (stereo not given): the outcome in [12] was inactive.

Regarding `Nc1ccc(Sc2ccc(N)cc2)cc1`, the Potency result in assay [1], in assay [2], in [3], in [4], in assay [5] and in [6] was “inactive” throughout. Moreover, the Potency result in assay [7], in assay [8], in assay [9], in assay [10] and in assay [11] was “inactive” throughout.

With `CCOC(=O)C1=C[C@@]2(CC)CCCN3CCc4c(n1c1ccccc41)[C@H]32`, the compound was classed as inactive in [12].

Take `CCN1CCc2nc(N)oc2CC1`: in assay [12], the outcome was inactive.

Turning to `CC(C)(O)C(=O)Nc1ccc([N+](=O)[O-])c(C(F)(F)F)c1`, the Potency entry in assay [1], in assay [2], in [3], in assay [4], in [5] and in assay [6] was “inactive” in each case. Moreover, the Potency result in assay [8], in [9], in [10] and in [11] was “inactive” in each case.

Turning to `CN(C)NC(=O)CCC(=O)O`, the Potency entry in assay [1], in assay [2], in assay [3], in assay [4], in [5] and in assay [6] was “inactive” in each case. The Potency entry in [7], in assay [8], in assay [9], in assay [10] and in assay [11] was “inactive” each time.

Consider `CC(=O)[O][Hg][c]1ccccc1`, for which the Potency is 1.26 µM (active) in assay [1]; 398 nM (active) in assay [2]; 501 nM (active) in [3]; 1.58 µM (active) in [4]; 1 µM (active) in assay [5]; 794 nM (active) in [6]. Further, the Potency in assay [7] was 501 nM (active); in [8], 501 nM (active); in assay [9] it was 1.26 µM (active); in assay [10], 3.98 µM (active); in assay [11], 3.98 µM (active).

Regarding `CC(C)(Sc1ccc(CCN(CCCCC2CCCCC2)C(=O)NC2CCCCC2)cc1)C(=O)O`, the compound was classed as inactive in assay [12].
